Test results taken from PubChem BioAssay (NCATS).
Results filed as inconclusive are left out. A call without a number means that no potency is given here. Activity calls are given as the source filed them. Calls follow the shape of the dose curve; as a rule, active = well fitted inhibition curve with a large enough effect; inconclusive = small, poorly fitted or top-dose-only effect; inactive = flat fitted curve, though single readings scatter.

Biological target: Luciferin 4-monooxygenase (Photinus pyralis) (UniProt P08659)
Assay: Biochemical firefly luciferase enzyme assay for NPC (AID 624030); also: nearly all actives have a fitted effect of over 70% in size
Details: purified P. pyralis luciferase, luminescence, 5 min; series mostly up to 58.6 µM
Description: Charcot-Marie-Tooth-Association [CMTA] National Center for Advancing Translational Sciences [NCATS] Charcot-Marie-Tooth (CMT) disease was first characterized by Jean-Martin Charcot and Pierre Marie in France and, independently, by Howard Henry Tooth in England in 1886. CMT is one of the most common inherited neurological diseases, affecting approximately 1 in 2,500 Americans. […] The most prevalent type of CMT is known as CMT1A and caused by a duplication of the PMP22 gene which leads to over-expression of this protein. PMP22 is a glycosylated intrinsic membrane protein accounting for 2-5% of the myelin protein content, and its over-expression results in demyelination and subsequently axonal loss. A pair of cellular transcription-based assays was developed in the S16 rat Schwann cell lines (Hai, M., et al., 2002) stably transfected with orthogonal reporters - firefly luciferase (Fluc) and beta-lactamase (beta-Lac) - whose expression is driven by an intronic regulatory element of the PMP22 gene (Jones, E.A., et al., 2011) to recapitulate endogenous expression of PMP22. A comprehensive library of approved drugs, the NCGC Pharmaceutical Collection (Huang, R., et al., 2011), was screened in the cross-validating platform of the orthogonal reporter assays to identify drug modulators inhibitory towards PMP22 expression. A set of counter-screens was devised to address non-specific activity of the library. An ATP-dependent CellTiter-Glo assay (developed by Promega Corp) was utilized to control cell viability. In addition, biochemical Fluc enzyme assay was performed to assess direct inhibition of the Fluc enzymatic activity. References Hai, M., Muja, N., DeVries, G.H., Quarles, R.H. and Patel, P.I. Comparative analysis of Schwann cell lines as model systems for myelin gene transcription studies. J Neurosci Res, 2002. 69(4): pp 497-508 Huang, R., Southall, N., Wang, Y., Yasgar A., Shinn P., Jadhav, A. , Nguyen, D.-T. and Austin, C.P., The NCGC pharmaceutical collection: a comprehensive resource of clinically approved drugs enabling repurposing and chemical genomics. Sci Transl Med, 2011. 3(80): p. 80ps16.
Compounds were transferred to the plates in 23nl, and one microliter/well luciferase enzyme-buffer solution (10 nM P. pyralis luciferase and 50 mM Tris Acetate final concentrations) was dispensed yielding a final reaction volume of […]. Luciferase luminescence was measured by a ViewLux plate reader within 5 minutes of enzyme-buffer addition. The % activity was determined by normalizing to the average readings of PTC124 (a positive control) relative to DMSO (0% Activity). The concentration-effect curves were then classified based on curve quality (r2), response magnitude and degree of measured activity.
Potency is read from the fitted curve at half-maximal effect.

Chain of Luciferin 4-monooxygenase (Photinus pyralis) (P08659 whole entry, looked up): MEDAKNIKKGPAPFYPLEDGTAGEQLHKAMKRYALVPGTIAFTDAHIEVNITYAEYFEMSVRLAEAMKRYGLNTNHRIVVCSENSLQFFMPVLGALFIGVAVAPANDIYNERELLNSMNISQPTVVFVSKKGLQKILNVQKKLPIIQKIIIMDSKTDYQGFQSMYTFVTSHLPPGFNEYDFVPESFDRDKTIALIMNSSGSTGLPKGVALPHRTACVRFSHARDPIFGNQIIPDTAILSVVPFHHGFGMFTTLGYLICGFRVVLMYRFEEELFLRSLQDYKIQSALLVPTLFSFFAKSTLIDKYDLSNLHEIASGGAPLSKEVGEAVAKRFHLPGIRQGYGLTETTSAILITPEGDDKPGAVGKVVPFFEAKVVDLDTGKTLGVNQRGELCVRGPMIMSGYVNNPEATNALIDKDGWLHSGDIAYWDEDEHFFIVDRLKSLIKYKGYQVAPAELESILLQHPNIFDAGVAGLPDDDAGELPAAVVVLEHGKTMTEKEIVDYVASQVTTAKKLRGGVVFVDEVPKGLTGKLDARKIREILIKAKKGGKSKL

| Compound | Potency |
| --- | --- |
| C[C@]12CC[C@@H]3[C@@H](CCC4=CC(=O)CC[C@@H]43)[C@@H]1CC[C@@H]2OC(=O)CCc1ccccc1 | inactive |
| C1CCC(NC2CCCCC2)CC1 | inactive |
| CCCCC(CC)COC(=O)c1ccccc1C(=O)OCC(CC)CCCC (stereo not given) | inactive |
| C[C@]12CCC(=O)C(O)=C1CC[C@@H]1[C@H]3CCC(=O)[C@@]3(C)CC[C@@H]12 | inactive |
| O=C(O)c1ccccc1O | inactive |
| Cc1cc(O)ccc1Cl | inactive |
| CCCCOC(=O)c1ccccc1C(=O)OCc1ccccc1 | inactive |
| O=S(=O)(O)C(F)(F)C(F)(F)C(F)(F)C(F)(F)F | inactive |
| CC(=O)OCC1=C(C(=O)O)N2C(=O)[C@@H](N)[C@@H]2SC1 | inactive |
| CS(=O)(=O)c1ccc(C(=O)C2C(=O)CCCC2=O)c([N+](=O)[O-])c1 | inactive |
| OCCCBr | inactive |
| CC(=O)[O][Hg][c]1ccccc1 | 2.56 µM (active) |
| CC(C)Oc1cccc(NC(=O)c2ccccc2C(F)(F)F)c1 | inactive |
| CC(C)(C)C(O)C(Oc1ccc(Cl)cc1)n1cncn1 (stereo not given) | inactive |
| C[C@@H]1[C@H](O)[C@@H](C)C=CC=CCCC=CC=CC=CC=C[C@H](O[C@H]2O[C@@H](C)[C@H](O)[C@@H](N)[C@@H]2O)CC2O[C@](O)(C[C@@H](O)[C@H](O)CC[C@@H](O)C[C@@H](O)C[C@@H](O)CC(=O)O[C@H]1C)C[C@H](O)[C@H]2C(=O)O | inactive |
| COC(=O)c1cncn1C(C)c1ccccc1 (stereo not given) | inactive |
| COc1cc([C@@H]2c3cc4c(cc3[C@@H](O)C3COC(=O)C32)OCO4)cc(OC)c1O (stereo not given in full) | inactive |
| O=C(O)COc1nc(Cl)c(Cl)cc1Cl | inactive |
| Nc1ccc(Cl)cc1N | 3.32 µM (active) |
| CCOP(=O)(NC(C)C)Oc1ccc(SC)c(C)c1 (stereo not given) | inactive |

| Compound | Potency |
| --- | --- |
| [Cl][In]([Cl])[Cl] | 14.8 µM (active) |
| O=S(=O)(c1ccc(Cl)cc1)c1ccc(Cl)cc1 | inactive |
| Nc1ccc(N=Nc2ccccc2)cc1 | 5.26 µM (active) |
| CC(C)(C)NC[C@H](O)c1ccc(O)cc1Cl | inactive |
| CCCCCCCCCC(CC)c1ccc(S(=O)(=O)O)cc1 (stereo not given) | inactive |
| C=CC(=O)NCNC(=O)C=C | inactive |
| CC[N+]1(CCOC(=O)C(O)(c2ccccc2)c2ccccc2)CCCCC1 | inactive |
| Nc1ccc(Cl)cc1 | inactive |
| O=C(Nc1ccccc1-c1ccc(Cl)cc1)c1cccnc1Cl | inactive |
| CCCCCCCCCCCCCCCC[N+](C)(C)C | inactive |
| CCCN1CCC[C@H](c2cccc(O)c2)C1 | inactive |
| CCCCc1ccc(C(=O)O)nc1 | inactive |
| NC1=NC(=O)N2CC12 (stereo not given) | inactive |
| C=CCN1CC[C@]23CCCCC2[C@H]1Cc1ccc(O)cc13 (stereo not given in full) | inactive |
| c1cc2ccc3cccc4ccc(c1)c2c34 | inactive |
| c1ccc(C2(c3ccccc3)CC2C2=NCCN2)cc1 (stereo not given) | inactive |
| CCOCCOC(C)=O | inactive |
| Nc1c(Cl)c(Cl)c(Cl)c(Cl)c1Cl | inactive |
| CN1C2CCC1CC(OC(=O)c1cc(Cl)cc(Cl)c1)C2 (stereo not given) | inactive |
| Cc1ccc(Cl)c(O)c1 | inactive |
